Bioassay records deposited in PubChem by National Center for Advancing Translational Sciences (NCATS).
SMN2 splice up = enhancers of SMN2 splice variant expression. 210,000 tested, 2.8% active. HEK293 SMN2-luciferase splicing reporter, luminescence, 30-36 h. Potency, µM (top dose mostly 46.1 µM), hits mostly activators. AID 1458; also: nearly all actives have a fitted effect of over 55% in size
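HEK293 cells carry an SMN2 […]–luciferase reporter in which exon 7 inclusion puts luciferase in frame. Cells were plated 10-12 h before compound addition, then incubated 30-36 h at 37C. ONE-Glo luminescence was read; sodium butyrate at 4.5 mM final served as control.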
ELG1 genotoxic = induces genotoxicity in HEK293T cells with luciferase-tagged ELG1; Potency, µM (titrated, usually from 46 µM), usual class: activators; 330,000 tested, 1.3% active; HEK293T ELG1-luciferase reporter, luminescence, 16 h; AID 504466; also: nearly all actives have a fitted effect of over 60% in size
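Step 1: seed 2,000 HEK293T ELG1-luciferase cells per well. Step 2: add compound or DMSO, incubate 16 hr at 37 °C. Step 3: ONE-Glo, 30 min at room temperature, read luminescence.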
NPC1 prom act = activators of NPC1 promoter | Huh7 NPC1 promoter luciferase reporter, 24 h | Potency, µM (series often up to 9.22 µM), hits mostly activators | 320,000 tested, 2.4% active; also: nearly all actives have a fitted effect of over 60% in size
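Readout is luciferase luminescence, reflecting NPC1 promoter activation in stably transfected Huh7 cells after 24 h compound exposure at 37 °C in reduced-serum medium with 10% FBS.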
Rab9 prom act = activators of Rab9 promoter. Potency, µM (series often up to 9.22 µM), actives largely listed as activators. AID 485297. 320,000 tested, 2.8% active. Huh7 Rab9 promoter-luciferase reporter, luminescence, 24 h; also: nearly all actives have a fitted effect of over 60% in size
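Huh7 reporter line, Rab9 promoter upstream of luciferase. Compound exposure 24 h at 37 °C in reduced-serum medium with 10% FBS. Read-out: luminescence.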
FLuc counter = inhibits or activates purified firefly luciferase, miR-21 counter-screen; 360,000 tested, 6.9% active; P08659; Potency, µM (highest dose often 57.5 µM), actives largely listed as inhibitors; purified FLuc, Km substrates, luminescence inhibition; also: nearly all actives have a fitted effect of over 55% in size
Target sequence (P08659 whole entry, looked up): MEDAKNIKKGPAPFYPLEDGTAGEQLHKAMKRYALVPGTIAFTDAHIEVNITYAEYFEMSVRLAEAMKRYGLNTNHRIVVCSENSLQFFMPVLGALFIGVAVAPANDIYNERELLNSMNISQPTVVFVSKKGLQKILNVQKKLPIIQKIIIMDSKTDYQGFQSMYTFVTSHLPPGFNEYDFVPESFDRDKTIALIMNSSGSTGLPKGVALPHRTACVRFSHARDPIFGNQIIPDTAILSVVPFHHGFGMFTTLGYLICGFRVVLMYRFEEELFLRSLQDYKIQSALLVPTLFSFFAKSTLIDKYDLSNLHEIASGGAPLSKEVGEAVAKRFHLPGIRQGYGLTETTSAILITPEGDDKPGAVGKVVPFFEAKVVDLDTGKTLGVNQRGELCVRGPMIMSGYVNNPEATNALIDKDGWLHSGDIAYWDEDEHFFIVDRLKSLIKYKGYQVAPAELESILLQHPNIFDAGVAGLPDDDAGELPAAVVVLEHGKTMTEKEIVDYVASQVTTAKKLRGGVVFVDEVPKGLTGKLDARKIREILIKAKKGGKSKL
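Purified P. pyralis luciferase, 10 nM final, with Km-level 10 uM D-luciferin and 10 uM ATP in 50 mM Tris acetate pH 7.5, 10 mM Mg acetate, 0.01% Tween-20, 0.05% BSA; 6-point qHTS titration about 60 µM downward; luminescence read.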
Hits are given with their value; – = inactive; ? = inconclusive; · = not tested or not shown; [ ] = dose if it differs, or a comment. Rows were chosen to be rich in hits. Some 7.4% of all compounds tested hit in one or more screens of this group. Calls follow the shape of the dose curve; as a rule, active = well fitted curve in the direction sought with a large enough effect; inconclusive = small, poorly fitted or top-dose-only effect, or another doubt; inactive = no such curve, though single readings can be large; an effect the other way counts as inactive or inconclusive.

SMILES	SMN2 splice up	ELG1 genotoxic	NPC1 prom act	Rab9 prom act	FLuc counter
COc1ccc(C(=O)/C=C/c2ccccc2)c(O)c1	–	–	?	?	6µM
Cc1cc(/C=C2\SC(=O)NC2=O)c(C)n1-c1ccc(N(C)C)cc1	·	–	–	–	–
Cc1nc2ccccn2c1C(=O)/C=C/c1cccc([N+](=O)[O-])c1	–	–	–	–	–
C[C@H]1[C@H](C)CC[C@]2(C(=O)O)CC[C@]3(C)C(=CC[C@H]4[C@]3(C)C[C@@H](O)C3[C@](C)(CO)[C@H](O)[C@@H](O)C[C@]34C)[C@H]12 (stereo partly drawn)	–[9.22 µM]	·	·	·	·
CC(C)C(=O)Nc1cccc(NC(=O)c2cc3ccccc3o2)c1	17.8µM	?	?	?	6.01µM
O=C(/C=C/c1ccc(N2CCCCC2)c([N+](=O)[O-])c1)c1ccc(S(=O)(=O)N2CCCC2)cc1	–	–	–	–	–
O=C(Nc1ccc(N2CCCC2)cc1)C(c1ccccc1)c1ccccc1	–	–	–	–	–
CC(=O)c1cccc(NC(=S)NC(=O)c2ccccc2C)c1	·	–	–	–	?
Cc1ccc(/C(N)=N/OC(=O)c2cccs2)cc1	–[1.84 µM]	15µM	?	4.5µM	1.9µM
Cc1nc2cc(-c3cccc(F)c3)nn2c(C)c1CCC(=O)NC(C)CCc1ccco1 (stereo not drawn)	–	–	–	–	15.1µM
COc1ccccc1CC(=O)Nc1ccc2c(C)cc(=O)oc2c1	·	–	–	–	–
CCOC(=O)C1CCCCN1C(=O)CCc1c(C)nc2cc(-c3ccccc3)nn2c1C (stereo not drawn)	–	–	–	–	15.1µM
Cc1ccc(OCC(=O)Nc2ccc3c(c2)CCC3)c([N+](=O)[O-])n1	–	?	–	–	27µM
O=[N+]([O-])c1ccc2nc(-c3ccc(Cl)cc3)[nH]c2c1	3.2µM	–	2µM	1.6µM	3µM
COc1ccc(NC(=O)c2cc(C3CC3)on2)c(OC)c1	20µM	18µM	?	?	?
Cc1ccc(Cn2c(CNS(=O)(=O)c3ccc(C(C)(C)C)cc3)nc3cccnc32)cc1	·	·	·	·	–
CC(=O)c1ccc(N2CCN(S(=O)(=O)c3c(C)nc4sc(C)cn4c3=O)CC2)cc1	·	·	·	·	–
CCN(c1cccc(C)c1)S(=O)(=O)c1c(C)nc2sc(C)cn2c1=O	·	·	·	·	–
COc1ccc(C(=O)COC(=O)CNC(=O)C2CCCCC2)c(OC)c1	–	–	–	–	?
COc1cc(OC)c2c(c1Cl)O[C@@]1(C2=O)[C@H](C)CC(=O)C[C@@H]1OC	–	·	·	·	·
COCCn1c(C)cc(C(=O)CN2C(=O)NC3(CCCCCC3)C2=O)c1C	·	?	2.5µM	2µM	11µM
COc1ccccc1Cn1cc(C(=O)c2ccc(C)cc2)c(=O)c2cc3c(cc21)OCCO3	–	·	·	·	–
O=C(Nc1ccccc1F)c1ccc(COc2ccc(Cl)cc2Cl)o1	13µM	–	–	–	?
O=C(/C(=C(\O)c1ccccc1)c1nc2ccccc2[nH]1)c1ccccc1	·	–	–	–	–
COc1ccc(-c2coc3cc(O)ccc3c2=O)cc1	11µM	·	·	·	·
SMILES	SMN2 splice up	ELG1 genotoxic	NPC1 prom act	Rab9 prom act	FLuc counter
Cc1c(CCC(=O)N2CCC(C(=O)O)(c3ccccc3)CC2)c(=O)oc2cc3oc4c(c3cc12)CCCC4	·	–	–	–	13µM
O=C(CS(=O)(=O)c1nc(-c2ccc(Cl)cc2)cn1-c1ccccc1)Nc1ccc(F)cc1F	14.1µM	·	·	·	21.3µM
C=CCc1ccc(OCCn2cccc2C=O)c(OC)c1	–	–	?	?	17µM
CC(C)(C)c1ccc(/C=C/C(=O)Nc2ccncc2)cc1	–	–	–	–	4.78µM
O=C(O)c1ccccc1-c1ccc(/C=C2\SC(=O)N(c3ccccc3)C2=O)o1	·	?	2.5µM	2µM	13µM
CC(=O)Nc1cccc(NC(=O)c2cc3ccccc3o2)c1	11.2µM	5.8µM	3.55µM	?	3.38µM
Cn1c(=O)n(C)c2cc(NS(=O)(=O)c3ccc(C(C)(C)C)cc3)c(NCc3ccccc3)cc21	5.62µM	·	·	·	?
COc1ncccc1-c1nnn(-c2ccc(C)cc2)n1	·	9.2µM	3.2µM	3.2µM	4.3µM
Cc1ccc(N2C(=O)CS(=O)(=O)C23C(=O)N(Cc2ccccc2C)c2ccccc23)cc1Cl (stereo not drawn)	·	·	·	·	–
CC(C)NC(=S)NC(=O)c1ccc(Cl)cc1Cl	–[1.84 µM]	–	–	–	–
Cc1cc(C(=O)N2CCCC(C(=O)c3ccc(Cl)cc3C)C2)no1 (stereo not drawn)	·	–	–	–	–
O=C(Nc1cccc(C(F)(F)F)c1)c1cc(-c2ccc(Cl)cc2)on1	–	·	·	·	–
NNC(=O)CCc1ccc2ccc3ccccc3c2c1	–[9.22 µM]	·	·	·	·
COc1ccc(OC)c(CCNC(=O)c2c(C)nn(-c3ccc(F)cc3)c2-n2cccc2)c1	·	·	·	·	–
COc1ccc(CC(=O)O/N=C(\N)c2ccc(C)cc2)cc1	·	–	?	?	17µM
C/C(=N/NC(=O)C(=O)N/N=C(/C)c1ccccc1)c1ccccc1	–	–	–	–	?
CCOc1ccc(C(=O)/C=C/Nc2ccc(S(=O)(=O)N=C(N)N)cc2)cc1	–	?	–	–	–
COC(=O)C1CCN(c2csc3ccc(C)cc3c2=O)CC1	·	·	·	·	6.01µM
C/C(=C\C(=O)c1ccc(C)cc1)Nc1cccc(O)c1	?	?	2.8µM	0.63µM	0.85µM
CCOc1ccc(/C=C/C(=O)OCC(=O)Nc2cccc(S(=O)(=O)N3CCCC3)c2)cc1	·	–	–	–	2.1µM
O=C(N/N=C/c1ccc2c(c1)OCO2)c1ccc(Br)o1	13µM	10µM	4.5µM	2.8µM	4.8µM
COc1ccc(CCNC(=O)CSc2nnc(-c3ccccc3)c3ccccc23)cc1OC	–	–	–	–	–
Nc1nc(-c2ccc(F)cc2)cs1	–	?	–	?	?
O=c1[nH]cnc2cc(-c3ccccc3)sc12	?	?	3.55µM	?	12µM
O=S(=O)(c1ccc(Cl)cc1)c1nc(-c2cccc(Br)c2)oc1NCc1ccccc1	–	·	·	·	–
SMILES	SMN2 splice up	ELG1 genotoxic	NPC1 prom act	Rab9 prom act	FLuc counter
Cc1cccc(OCC(=O)Nc2ccc3c(c2)OCO3)c1C	–	–	–	–	19µM
CC1=NN(c2ccccc2)C(=O)/C1=C/C=C/c1ccc(N(C)C)cc1	–	–	–	–	4.8µM
O=C(NN=C1CCCCCC1)c1cn(-c2ccccc2)nc1-c1ccccc1	–	–	–	–	15µM
CCOc1ccccc1CN1C(=O)c2ccccc2C1C(=O)NC1CCCCCC1 (stereo not drawn)	–	·	·	·	–
CC(=O)C1CCCN(C(=O)c2ccc3oc(CCc4ccccc4)nc3c2)C1 (stereo not drawn)	·	?	?	2.5µM	?
COc1ccc(C2c3[nH]c4ccccc4c3CCN2C(=O)Cc2nonc2C)c(F)c1 (stereo not drawn)	·	–	–	?	4.8µM
O=C(CCSc1ccccc1)N1CCCC1	11µM	?	2.5µM	2.8µM	17µM
Clc1ccc(-c2nnc(-c3ccccc3)o2)c(Cl)c1	2.5µM	?	0.4µM	0.89µM	0.43µM
CCOc1cc(-c2nc(-c3ccc(-c4ccc(OC)cc4)nc3OC)no2)cc(OCC)c1OCC	–	·	·	·	–
CCCCC(CC)CNC(=O)CCCn1c(=O)[nH]c2ccsc2c1=O (stereo not drawn)	–	·	·	·	–
COC(=O)c1cc(NC(=O)c2sc3ncn(Cc4cccc(F)c4)c(=O)c3c2C)cc(C(=O)OC)c1	·	·	·	·	–
O=C(O)C1=C[C@@H](c2ccc3c(c2)OCO3)C[C@@H](OCc2ccc(CO)cc2)O1	·	–	–	–	–
Cc1oc(/N=C/c2ccccc2)c(C#N)c1C	·	–	–	–	12µM
Cn1cccc1/C=N/n1c(-c2ccccc2)n[nH]c1=S	–	–	–	–	–
Nc1nc2cc3ccccc3cc2[nH]c1=O	·	–	–	–	–
